Inconclusive results are not listed. Active and inactive are the calls of the source. Unless noted, calls follow the shape of the dose curve; as a rule, active = well fitted curve in the direction sought with a large enough effect in the repeat runs; inconclusive = weak or mixed curves; inactive = no such curve, though single readings can be large; an effect the other way counts as inactive or inconclusive.
Key:
[1] = qHTS assay to identify small molecule antagonists of the estrogen related receptor (ERR) signaling pathway from Tox21 library - cell viability counter screen (AID 1224834); also: nearly all actives have a fitted effect of over 30% in size
Outline: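 Counter screen run in ERR cells (2,000 cells/well): cells pre-incubated 6 h, then treated with compounds for 17.5 h at 37 C. Fluorescence was read 30 min after CellTiter-Fluor addition.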

[2] = target: Luciferin 4-monooxygenase (Photinus pyralis) (UniProt P08659); test: qHTS assay to identify small molecule inhibitors of firefly luciferase (AID 1224835); also: nearly all actives have a fitted effect of over 25% in size
Outline: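 Quantitative HTS format; KM concentrations of both substrates. Purified P. pyralis FLuc activity quantified from luminescence images.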

[3] = qHTS assay to identify small molecule agonists of the constitutive androstane receptor (CAR) signaling pathway - cell viability counter screen (AID 1224836); also: nearly all actives have a fitted effect of over 45% in size
Outline: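 HepG2-CYP2B6-hCAR, 2500 cells/well, 4 h pre-incubation; cpd 15 conc + PK11195 0.75 uM final; 23 h, 37 C/5% CO2; CellTiter-Fluor, fluorescence.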

[4] = qHTS assay to identify small molecule antagonists of the constitutive androstane receptor (CAR) signaling pathway - cell viability counter screen (AID 1224837); also: nearly all actives have a fitted effect of over 45% in size
Outline: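 CITCO at 50 nM final was added alongside compounds (15 concentrations) to double-stable hCAR/CYP2B6-2.2kb HepG2 cells. Following 23 hr at 37 C, cell viability was quantified by CellTiter-Fluor fluorescence intensity.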

[5] = target: Nuclear receptor subfamily 1 group I member 3 (Homo sapiens) (UniProt Q14994); test: qHTS assay to identify small molecule antagonists of the constitutive androstane receptor (CAR) signaling pathway (AID 1224838); also: nearly all actives have a fitted effect of over 40% in size
Outline: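 Inhibition of CITCO-driven (50 nM final) CYP2B6 reporter expression is measured in HepG2 cells stably carrying hCAR. Fifteen compound concentrations are applied for 24 h at 37 C, followed by luciferase luminescence.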

[6] = target: Nuclear receptor subfamily 1 group I member 3 (Homo sapiens) (UniProt Q14994); test: qHTS assay to identify small molecule agonists of the constitutive androstane receptor (CAR) signaling pathway (AID 1224839); also: nearly all actives have a fitted effect of over 15% in size
Outline: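 HepG2-CYP2B6-hCAR cells, 2500/well, 4 h pre-incubation; compounds 15 conc.; PK11195 0.75 uM final; 24 h, 37 C/5% CO2; ONE-Glo luciferase read.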

[7] = qHTS assay to identify small molecule antagonists of the estrogen related receptor signaling pathway with the pleiotropic PPARgamma coactivator (PGC) from Tox21 10K library - cell viability counter screen (AID 1224840; active = well fitted cell-killing curve with a large enough effect in the repeat runs, not every such curve was filed as active; also: nearly all actives have a fitted effect of over 40% in size)
Outline: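 Readout: fluorescence intensity from CellTiter-Fluor after 30 min at 37 C/5% CO2. Preceded by 17.5 h treatment of PGC/ERR cells with DMSO-dissolved compounds, added 6 h post-seeding.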

[8] = qHTS assay to identify small molecule antagonists of the estrogen related receptor signaling pathway with the pleiotropic PPARgamma coactivator (PGC) from Tox21 10K library (AID 1224841; call rule not given here; also: actives are mostly falling curves and most rising ones were filed inactive; nearly all actives have a fitted effect of over 50% in size)
Outline: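 One-Glo luminescence, measured after half an hour at room temperature, quantified reporter output of PGC/ERR cells. These had been plated at 2,000 per well, incubated 6 h, dosed with compounds in DMSO, then kept 18 h at 37 C.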

[9] = qHTS assay to identify small molecule agonists of the estrogen related receptor signaling pathway with the pleiotropic PPARgamma coactivator (PGC) from Tox21 10K library (AID 1224842); also: nearly all actives have a fitted effect of over 15% in size
Outline: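 PGC/ERR reporter cells (NTP line) were seeded 2,000 per well, rested 6 h at 37 C/5% CO2, then pin-dosed with compounds in DMSO for 18 h at 37 C; luciferase read by One-Glo luminescence after 30 min at room temperature.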

[10] = target: Thyrotropin receptor (Homo sapiens) (UniProt P16473); test: qHTS assay to identify small molecule agonists of the thyroid stimulating hormone receptor (TSHR) signaling pathway (AID 1224843; calls by dose curve; also: nearly all actives have a fitted effect of over 45% in size)
Outline: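 Compounds are titrated over 15 concentrations, in triplicate, onto TSHR-HEK293 cells seeded at 800/well. Plates sit 30 min at room temperature before cAMP-d2 and anti-cAMP cryptate are added; signal is read after a further hour.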

[11] = qHTS assay to identify small molecule agonists of the hypoxia (HIF-1) signaling pathway - cell viability counter screen (AID 1224844; calls by dose curve; also: nearly all actives have a fitted effect of over 50% in size)
Outline: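 In this counter screen, HRE-bla ME-180 cell viability after 17 hrs of compound exposure at 37C was read by CellTiter-Glo luminescence, multiplexed with the beta-lactamase reporter measurement.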

[12] = qHTS assay to identify small molecule agonists of the hypoxia (HIF-1) signaling pathway (AID 1224846; active = well fitted activation curve with a large enough effect in the signal ratio in the repeat runs, not every such curve was filed as active; the % refers to the signal ratio)
Outline: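 ME-180 HRE-bla reporter cells; compounds in DMSO, 17 h at 37C; read-out beta-lactamase via CCF4-AM FRET.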

[13] = qHTS assay to identify small molecule agonists of H2AX - cell viability counter screen (AID 1224847; calls by dose curve; also: top concentration of the series differs between compounds; nearly all actives have a fitted effect of over 30% in size)
Outline: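 Cells plated first: CHO-K1, 1000 per well in 10% FBS medium, incubated overnight at 37C. Then 15-point compound titration added (final DMSO 0.76%) for 3 hr. Finally CellTiter-Glo added and luminescence read.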

[14] = qHTS assay to identify small molecule antagonists of the estrogen related receptor (ERR) signaling pathway from Tox21 library (AID 1224848); also: nearly all actives have a fitted effect of over 50% in size
Outline: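 First, 2,000 ERR cells per well were plated and held 6 h at 37 C/5% CO2. Next, compounds in DMSO were pinned in and left 18 h at 37 C. Finally, ONE-Glo was added and luminescence read after 30 min at room temperature.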

[15] = qHTS assay to identify small molecule agonists of the estrogen related receptor (ERR) signaling pathway from Tox21 library (AID 1224849; calls by dose curve; also: nearly all actives have a fitted effect of over 15% in size); details: ERR reporter cell line, ONE-Glo luciferase, 18 h; at 92.4 µM (top of the series) unless noted
Outline: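 Luciferase activity in ERR pathway reporter cells served as the agonist readout; exposure lasted 18 h at 37 C, with ONE-Glo detection after 30 min at room temperature.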

[16] = qHTS RealTime-Glo MT Cell Viability Assay in HepG2 cells - 24 hour (AID 1224867); also: nearly all actives have a fitted effect of over 50% in size
Outline: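 HepG2 suspension premixed with RealTime-Glo reagents is plated at 600 cells per well and left 5 h at 37 C/5% CO2. Compounds in DMSO then go in, and bioluminescence reflecting viable cell number is recorded over 40 h.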

[17] = qHTS RealTime-Glo MT Cell Viability Assay in HEK293 cells - 32 hour (AID 1224868)
Outline: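 Reads taken at 0, 8, 16, 24, 32 and 40 h from the same wells. HEK293 cells (600/well) carried RealTime-Glo reagents from seeding, with compound added after a 5 h settle at 37 C.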

[18] = A CellTox Green Cytotoxicity Assay to monitor cytotoxicity in HEK293 cells - 0 hour (AID 1224869); also: nearly all actives have a fitted effect of over 50% in size
Outline: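 Real-time, in one plate: 600 HEK293 cells/well with dead-cell DNA dye, pinned compound after 5 h, 37 C incubation over 40 h; viable cells give no appreciable fluorescence.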

[19] = qHTS RealTime-Glo MT Cell Viability Assay in HepG2 cells - 40 hour (AID 1224870); also: nearly all actives have a fitted effect of over 50% in size
Outline: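 HepG2 cells mixed with RealTime-Glo MT reagents (NanoLuc plus cell-permeant prosubstrate) were seeded at 600 cells/well, incubated 5 h at 37 C/5% CO2, then pinned with compounds in DMSO; nonlytic luminescence tracked viability during 40 h treatment.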

[20] = qHTS assay to identify small molecule agonists of H2AX (AID 1224845; active = well fitted activation curve with a large enough effect in the signal ratio in the repeat runs, not every such curve was filed as active; the % refers to the signal ratio)
Outline: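 Wild-type CHO-K1 cells plated overnight, then exposed 3 hr at 37C to compounds at 15 concentrations (0.76% DMSO). Lysed, then HTRF anti-pH2AX(S139)-cryptate/anti-H2AX-d2 detection after 24 hr at room temperature; emissions 665 and 620 nm.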
% is scaled to controls: 0 for no effect and ±100 for the full control effect.

Sequence of Nuclear receptor subfamily 1 group I member 3 (Homo sapiens) (Q14994 whole entry, looked up): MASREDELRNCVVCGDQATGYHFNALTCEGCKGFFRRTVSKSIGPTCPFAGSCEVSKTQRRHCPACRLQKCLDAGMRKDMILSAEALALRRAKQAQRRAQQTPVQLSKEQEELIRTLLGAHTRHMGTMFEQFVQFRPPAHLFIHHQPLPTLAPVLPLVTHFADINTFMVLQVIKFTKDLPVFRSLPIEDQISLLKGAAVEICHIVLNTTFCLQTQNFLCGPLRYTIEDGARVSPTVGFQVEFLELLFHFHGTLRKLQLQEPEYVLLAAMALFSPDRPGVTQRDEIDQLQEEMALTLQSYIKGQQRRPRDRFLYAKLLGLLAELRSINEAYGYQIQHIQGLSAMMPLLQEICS
Sequence of Luciferin 4-monooxygenase (Photinus pyralis) (P08659 whole entry, looked up): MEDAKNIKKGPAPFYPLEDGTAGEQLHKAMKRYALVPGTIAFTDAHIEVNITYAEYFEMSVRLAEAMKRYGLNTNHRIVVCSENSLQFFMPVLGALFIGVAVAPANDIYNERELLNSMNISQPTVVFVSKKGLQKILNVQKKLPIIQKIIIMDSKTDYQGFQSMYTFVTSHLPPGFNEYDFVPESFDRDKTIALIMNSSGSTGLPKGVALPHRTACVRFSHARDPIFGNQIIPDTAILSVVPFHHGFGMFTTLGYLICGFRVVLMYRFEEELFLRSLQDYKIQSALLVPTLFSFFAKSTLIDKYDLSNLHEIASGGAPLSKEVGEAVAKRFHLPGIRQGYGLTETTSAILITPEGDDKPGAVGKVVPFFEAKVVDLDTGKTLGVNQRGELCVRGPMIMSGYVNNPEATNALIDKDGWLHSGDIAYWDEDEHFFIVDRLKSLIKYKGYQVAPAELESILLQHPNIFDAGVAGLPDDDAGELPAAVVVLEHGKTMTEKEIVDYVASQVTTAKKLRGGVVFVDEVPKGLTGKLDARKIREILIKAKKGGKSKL
Sequence of Thyrotropin receptor (Homo sapiens) (P16473 whole entry, looked up): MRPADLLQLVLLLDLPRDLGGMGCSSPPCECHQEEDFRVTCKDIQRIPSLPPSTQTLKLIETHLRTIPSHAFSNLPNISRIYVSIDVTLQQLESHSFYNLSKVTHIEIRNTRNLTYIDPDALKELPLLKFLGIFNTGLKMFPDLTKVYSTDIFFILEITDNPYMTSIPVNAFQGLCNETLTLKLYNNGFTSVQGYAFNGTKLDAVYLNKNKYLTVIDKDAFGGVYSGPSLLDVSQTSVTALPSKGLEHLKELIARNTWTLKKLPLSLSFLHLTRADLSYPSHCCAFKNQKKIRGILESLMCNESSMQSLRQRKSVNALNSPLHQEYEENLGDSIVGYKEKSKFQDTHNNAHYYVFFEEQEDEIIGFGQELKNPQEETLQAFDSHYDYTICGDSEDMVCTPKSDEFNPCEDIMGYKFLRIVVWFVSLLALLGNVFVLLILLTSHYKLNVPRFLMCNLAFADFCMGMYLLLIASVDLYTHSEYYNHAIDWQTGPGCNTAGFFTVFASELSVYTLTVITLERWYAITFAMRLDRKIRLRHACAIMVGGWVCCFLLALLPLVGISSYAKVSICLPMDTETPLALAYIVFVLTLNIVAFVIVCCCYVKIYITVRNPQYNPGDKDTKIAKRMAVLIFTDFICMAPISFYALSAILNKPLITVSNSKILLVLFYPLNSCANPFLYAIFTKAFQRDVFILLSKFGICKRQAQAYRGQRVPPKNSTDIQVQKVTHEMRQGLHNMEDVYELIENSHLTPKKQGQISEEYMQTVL

COc1nc(N)nc2c1ncn2[C@@H]1O[C@H](CO)[C@@H](O)[C@@H]1O
inactive: Potency [1] | Potency [2] | Potency [3] | Potency [4] | Potency [5] | Potency [6] | Potency [7] | Potency [8] | outcome [9] | Potency [10] | Potency [11] | outcome [12] | Potency [13] | Potency [14] | activity change, positive = activation [15] 4.89% [at 42.5 µM] | Potency [16] | Potency [17] | Potency [18] | Potency [19]

O=C(O)Cc1ccc(CCNS(=O)(=O)c2ccc(Cl)cc2)cc1
inactive: Potency [1] | Potency [2] | Potency [3] | Potency [4] | Potency [5] | Potency [6] | Potency [7] | Potency [8] | outcome [9] | Potency [11] | outcome [20] | outcome [12] | Potency [13] | Potency [14] | activity change, positive = activation [15] 0.244% [at 42.5 µM] | Potency [16] | Potency [17] | Potency [18] | Potency [19]

CC(=O)Nc1c(I)cc(I)c(C(=O)O)c1I
inactive: Potency [1] | Potency [2] | Potency [3] | Potency [4] | Potency [5] | Potency [6] | Potency [7] | Potency [8] | outcome [9] | Potency [11] | outcome [20] | Potency [13] | Potency [14] | activity change, positive = activation [15] 7.03% [at 42.5 µM] | Potency [16] | Potency [17] | Potency [18] | Potency [19]

CCn1ccnc1CC1COc2ccccc2O1 (stereo not drawn)
inactive: Potency [1] | Potency [2] | Potency [3] | Potency [4] | Potency [5] | Potency [6] | Potency [7] | Potency [8] | outcome [9] | Potency [11] | outcome [20] | Potency [13] | Potency [14] | activity change, positive = activation [15] 8.29% [at 42.5 µM] | Potency [16] | Potency [17] | Potency [19]

COc1ccc2c(c1)CCCC2=O
inactive: Potency [1] | Potency [2] | Potency [3] | Potency [4] | Potency [5] | Potency [6] | Potency [7] | Potency [8] | outcome [9] | Potency [11] | outcome [20] | outcome [12] | Potency [13] | Potency [14] | activity change, positive = activation [15] 4.85% [at 42.5 µM] | Potency [16] | Potency [17]

CCOC(=O)CCC(C)=O
inactive: Potency [1] | Potency [2] | Potency [3] | Potency [4] | Potency [5] | Potency [6] | Potency [7] | Potency [8] | outcome [9] | Potency [11] | outcome [20] | outcome [12] | Potency [13] | Potency [14] | Potency [16] | Potency [17] | Potency [18]

CCOC(=O)c1ccc(C)cc1
inactive: Potency [1] | Potency [2] | Potency [3] | Potency [4] | Potency [5] | Potency [6] | Potency [7] | Potency [8] | outcome [9] | Potency [11] | outcome [20] | outcome [12] | Potency [13] | Potency [14] | activity change, positive = activation [15] 4.47% | Potency [16] | Potency [17] | Potency [18] | Potency [19]

NC(=O)c1ccc([N+](=O)[O-])cc1
inactive: Potency [1] | Potency [2] | Potency [3] | Potency [4] | Potency [5] | Potency [6] | Potency [7] | Potency [8] | outcome [9] | Potency [10] | Potency [11] | outcome [20] | Potency [13] | Potency [14] | activity change, positive = activation [15] -5.69% | Potency [16] | Potency [17] | Potency [19]

Cc1cccn2c(=O)c(-c3nnn[nH]3)cnc12
inactive: viability change, negative = cytotoxic [1] 0.715% [at 19 µM] | activity change, negative = inhibition [2] 1.24% [at 23.6 µM] | viability change, negative = cytotoxic [3] 10.1% [at 19 µM] | activity change, negative = cytotoxicity [4] -0.444% [at 19 µM] | activity, negative = inhibition [5] -0.816% [at 19 µM] | activation [6] 2.7% [at 19 µM] | viability change, negative = cytotoxic [7] 11.8% [at 19 µM] | activity, negative = inhibition [8] 13.5% [at 19 µM] | activation [9] 4.84% [at 19 µM] | Potency [10] | activity change, negative = cytotoxicity [11] -2.16% [at 15.8 µM] | outcome [20] | Potency [13] | activity, negative = inhibition [14] 7.1% [at 19 µM] | activity change, negative = cytotoxicity [16] -2.42% [at 15.8 µM] | activity change, negative = cytotoxic [17] -0.452% [at 15.8 µM] | cytotoxicity [18] 3.94% [at 15.8 µM] | activity change, negative = cytotoxic [19] 2.03% [at 15.8 µM]

Cc1cccc(C)c1NC(=O)C(C)N (stereo not drawn)
inactive: Potency [1] | Potency [2] | Potency [3] | Potency [4] | Potency [5] | Potency [6] | Potency [7] | Potency [8] | outcome [9] | Potency [10] | Potency [11] | outcome [20] | Potency [13] | Potency [14] | activity change, positive = activation [15] 3.88% [at 42.5 µM] | Potency [16] | Potency [17] | Potency [19]

O=C(O)CCCc1ccccc1
inactive: Potency [1] | Potency [2] | Potency [3] | Potency [4] | Potency [5] | Potency [6] | Potency [7] | Potency [8] | outcome [9] | Potency [10] | Potency [11] | outcome [20] | Potency [13] | Potency [14] | Potency [16] | Potency [17] | Potency [18] | Potency [19]

CC(C)(C)c1nnc(NS(=O)(=O)c2ccccc2)s1
inactive: Potency [1] | Potency [2] | Potency [3] | Potency [4] | Potency [5] | Potency [6] | Potency [7] | Potency [8] | outcome [9] | Potency [10] | Potency [11] | outcome [20] | Potency [13] | activity change, positive = activation [15] -14.8% [at 42.5 µM] | Potency [16] | Potency [17] | Potency [18]

CC1=CC(C)C(C=O)CC1 (stereo not drawn)
inactive: Potency [1] | Potency [2] | Potency [3] | Potency [4] | Potency [5] | Potency [6] | Potency [7] | Potency [8] | outcome [9] | Potency [10] | Potency [11] | outcome [20] | Potency [13] | Potency [14] | activity change, positive = activation [15] 0.053% | Potency [16] | Potency [17] | Potency [19]
